{"source": "PubChem BioAssay AID2680", "about": "(National Center for Advancing Translational Sciences (NCATS), 2010)", "note": "This is one part of the list. Where a call stands in place of a potency, no number is given. Results filed as inconclusive are left out. The source made the active and inactive calls. Calls follow the shape of the dose curve; as a rule, active = well fitted inhibition curve with a large enough effect; inconclusive = small, poorly fitted or top-dose-only effect; inactive = no such curve, though single readings can be large or run the other way.", "data": [{"biological_target": "Glutathione-independent formaldehyde dehydrogenase (Pseudomonas putida) (UniProt P46154)", "sequence (P46154 whole entry, looked up)": "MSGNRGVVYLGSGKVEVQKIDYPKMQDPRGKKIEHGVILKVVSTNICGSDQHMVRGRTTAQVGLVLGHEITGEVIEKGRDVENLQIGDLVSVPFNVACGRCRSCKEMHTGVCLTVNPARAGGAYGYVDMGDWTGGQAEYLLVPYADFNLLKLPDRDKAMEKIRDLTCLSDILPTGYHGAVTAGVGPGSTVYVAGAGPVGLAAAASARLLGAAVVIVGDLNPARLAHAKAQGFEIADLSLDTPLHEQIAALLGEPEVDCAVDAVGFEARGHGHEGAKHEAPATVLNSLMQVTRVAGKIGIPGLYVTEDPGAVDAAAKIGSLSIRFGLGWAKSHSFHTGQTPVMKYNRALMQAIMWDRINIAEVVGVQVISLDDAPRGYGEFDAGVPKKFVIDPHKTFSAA", "experiment": "Counterscreen for JMJD2E Inhibitors: qHTS Assay for Inhibitors of Formaldehyde Dehydrogenase (FDH)", "settings": "FDH enzyme assay, NADH fluorescence kinetic; series mostly up to 56.7 µM", "method": "This assay is a counterscreen for a related assay for inhibitors of JMJD2E. See AID 2147 for details. The JMJD2E assay utilized an FDH-coupled protocol. To screen for false positive results in the primary assay due to inhibition of the formaldehyde dehydrogenase coupled enzyme, an FDH-only assay was run using FDH as the enzyme (0.000025 U/uL final concentration) and 10 uM formaldehyde and 0.25 mM NAD+ as the substrate, and following the same fluidic protocol as described in AID 2147 for the coupled HTS assay. Actives in this assay are likely false positives of the primary HTS.\nAssay is initiated by dispensing 3 uL of enzyme solution (4/3x final concentration) into a 1,536-well assay plate using a nanoliter solenoid-based dispenser (Beckman-Coulter, Fullerton, CA). After pintool transfer of compound solution, the assay plate is incubated at room temperature for 10 minutes, followed by a 1 uL addition of 4x substrate solution to initiate the reaction (final assay volume of 4 uL). The plate is then manually transferred into the ViewLux reader for kinetic measurements.", "values": [{"smiles": "O=C1CC(Sc2ncn[nH]2)C(=O)N1c1ccccc1", "note": "(configuration not stated)", "Potency": "0.316 µM (active)"}, {"smiles": "Nc1ccc(Nc2cc(O)c3ncccc3c2)cc1", "Potency": "inactive"}, {"smiles": "COc1ccc(Cl)cc1CSc1ncn[nH]1", "Potency": "0.316 µM (active)"}, {"smiles": "Oc1c(CN2CCCC2)cc(COCc2ccccc2)c2cccnc12", "Potency": "inactive"}, {"smiles": "Cc1ccc(N2C(=O)CC(Sc3ncn[nH]3)C2=O)cc1", "note": "(configuration not stated)", "Potency": "0.316 µM (active)"}, {"smiles": "Oc1ccc(/C=C/c2c(F)cccc2F)c2cccnc12", "Potency": "inactive"}, {"smiles": "Oc1cccc2cc(-c3ccncc3)cnc12", "Potency": "inactive"}]}]}
